30 molecules from PubChem BioAssay AID449739 (Vanderbilt High Throughput Screening Facility, 2010) can be followed below.

The campaign covered roughly 100,000 compounds. About 4,200 (4.2%) were called active.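 How the source made its calls: active means single-dose well whose peak fluorescence ratio is a statistical outlier from its plate by either plate-standardised score or position-corrected B-score; inactive means the rest.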 The sample as a whole holds a higher share of actives than the screen did.

Chain of Voltage-dependent T-type calcium channel subunit alpha-1H (Homo sapiens) (O95180 whole entry, looked up): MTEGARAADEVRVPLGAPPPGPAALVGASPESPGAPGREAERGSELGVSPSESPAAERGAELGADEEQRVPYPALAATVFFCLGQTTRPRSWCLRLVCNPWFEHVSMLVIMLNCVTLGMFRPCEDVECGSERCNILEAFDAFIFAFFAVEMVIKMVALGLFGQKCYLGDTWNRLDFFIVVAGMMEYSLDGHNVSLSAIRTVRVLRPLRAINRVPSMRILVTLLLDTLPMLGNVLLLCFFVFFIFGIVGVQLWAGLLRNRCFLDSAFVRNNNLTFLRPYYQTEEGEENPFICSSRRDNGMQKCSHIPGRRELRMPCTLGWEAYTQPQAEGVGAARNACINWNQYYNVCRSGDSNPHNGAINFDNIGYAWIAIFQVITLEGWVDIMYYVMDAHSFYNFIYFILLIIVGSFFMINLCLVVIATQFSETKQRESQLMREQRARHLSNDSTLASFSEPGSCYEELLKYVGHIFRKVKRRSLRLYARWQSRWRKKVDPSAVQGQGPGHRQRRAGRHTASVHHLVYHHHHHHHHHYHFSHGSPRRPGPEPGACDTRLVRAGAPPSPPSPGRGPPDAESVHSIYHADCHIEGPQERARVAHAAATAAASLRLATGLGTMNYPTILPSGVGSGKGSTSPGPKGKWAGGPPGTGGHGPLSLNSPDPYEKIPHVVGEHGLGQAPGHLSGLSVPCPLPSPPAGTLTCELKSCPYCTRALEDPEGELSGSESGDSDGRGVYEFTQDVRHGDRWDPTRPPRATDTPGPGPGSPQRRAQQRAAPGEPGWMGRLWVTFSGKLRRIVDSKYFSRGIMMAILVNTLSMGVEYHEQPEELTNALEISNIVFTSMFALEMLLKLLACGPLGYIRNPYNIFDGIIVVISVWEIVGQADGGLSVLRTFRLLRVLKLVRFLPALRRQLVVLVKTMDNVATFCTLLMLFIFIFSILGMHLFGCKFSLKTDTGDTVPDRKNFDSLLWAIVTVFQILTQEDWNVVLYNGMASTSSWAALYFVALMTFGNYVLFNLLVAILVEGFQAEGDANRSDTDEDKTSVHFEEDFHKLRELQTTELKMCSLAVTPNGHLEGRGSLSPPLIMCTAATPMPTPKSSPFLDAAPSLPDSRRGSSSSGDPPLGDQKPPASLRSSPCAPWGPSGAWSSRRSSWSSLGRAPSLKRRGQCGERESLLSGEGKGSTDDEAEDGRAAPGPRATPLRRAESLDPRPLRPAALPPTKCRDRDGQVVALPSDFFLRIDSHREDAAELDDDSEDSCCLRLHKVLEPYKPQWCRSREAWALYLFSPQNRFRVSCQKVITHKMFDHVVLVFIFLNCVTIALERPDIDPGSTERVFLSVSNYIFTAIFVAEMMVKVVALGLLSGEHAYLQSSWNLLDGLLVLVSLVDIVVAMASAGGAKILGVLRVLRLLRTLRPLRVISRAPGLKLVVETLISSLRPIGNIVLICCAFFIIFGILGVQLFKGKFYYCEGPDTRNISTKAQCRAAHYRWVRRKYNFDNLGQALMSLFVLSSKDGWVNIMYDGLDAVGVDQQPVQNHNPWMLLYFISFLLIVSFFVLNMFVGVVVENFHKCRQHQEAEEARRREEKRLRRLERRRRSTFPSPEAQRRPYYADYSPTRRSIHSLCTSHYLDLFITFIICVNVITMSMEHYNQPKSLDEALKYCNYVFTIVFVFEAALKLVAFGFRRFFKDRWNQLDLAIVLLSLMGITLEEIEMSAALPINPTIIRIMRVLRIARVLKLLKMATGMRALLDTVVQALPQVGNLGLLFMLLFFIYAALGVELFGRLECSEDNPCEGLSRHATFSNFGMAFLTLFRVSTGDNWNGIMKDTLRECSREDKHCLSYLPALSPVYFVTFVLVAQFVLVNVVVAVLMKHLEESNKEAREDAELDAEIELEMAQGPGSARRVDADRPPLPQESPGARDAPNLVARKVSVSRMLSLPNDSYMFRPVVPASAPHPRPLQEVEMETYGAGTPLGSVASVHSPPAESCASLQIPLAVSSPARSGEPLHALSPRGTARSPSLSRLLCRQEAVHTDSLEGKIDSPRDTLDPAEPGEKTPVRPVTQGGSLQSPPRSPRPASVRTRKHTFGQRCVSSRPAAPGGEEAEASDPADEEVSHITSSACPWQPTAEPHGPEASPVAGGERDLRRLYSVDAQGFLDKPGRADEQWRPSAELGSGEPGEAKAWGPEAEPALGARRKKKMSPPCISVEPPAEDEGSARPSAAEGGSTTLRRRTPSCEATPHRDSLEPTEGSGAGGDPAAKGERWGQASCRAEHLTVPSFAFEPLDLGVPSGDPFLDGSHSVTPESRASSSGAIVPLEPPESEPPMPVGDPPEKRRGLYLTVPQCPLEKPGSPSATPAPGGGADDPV

This assay addresses Voltage-dependent T-type calcium channel subunit alpha-1H (Homo sapiens) (UniProt O95180). Briefly: Cav3.2 calcium influx blockers – cell-based, Fluo-4 calcium fluorescence, FDSS, MLSMR library, primary screen (AID 449739). The conditions noted are these: Cav3.2-expressing cells, at 10 µM, stronger effect = lower value.
Regarding `CC(C)(C)c1ccc(CN2C(=O)CN=C(c3ccccc3)c3ccccc32)cc1`, the B-score is -5.08 (active).

For the molecule `COc1cc(Cn2c(N)c(C(=O)NCc3ccco3)c3nc4ccccc4nc32)cc(OC)c1OC`, the B-score is -1.47 (active).

For the molecule `CCCCCn1c(=O)c(C(=O)NCc2ccccn2)c(O)c2ccccc21`, the B-score was -1.65 (inactive).

`CCCCCn1c(=O)c(C(=O)Nc2c(C)n(C)n(-c3ccccc3)c2=O)c(O)c2ccccc21`: the B-score is -7.21 (active).

Turning to `COC(=O)C1=C(c2cc3ccccc3o2)C[C@@H]2CC[C@H]1N2C(=O)NC1CCCCC1`, the B-score is -0.929 (inactive).

In the case of `COC(=O)C1=C(c2cc3ccccc3s2)C[C@@H]2CC[C@H]1N2C(=O)NCc1cccc2ccccc12`, the B-score was -4.11 (active).

Take `Cc1ccc(N(C)C(=O)Oc2cccc3ccc(C)nc23)cc1`: the B-score was -6.07 (active).

Turning to `CCCCn1c(O)c(C(CC)=NCc2ccco2)c(=O)[nH]c1=O`, the B-score is -0.626 (inactive).

As for `COC(=O)C1=C(c2ccccc2)C[C@@H]2CC[C@H]1N2C(=O)NCc1ccco1`, the B-score is 0.641 (inactive).

For `CN(C)C(=O)NC(O)C(Cl)(Cl)Cl` (stereo not given), the B-score was -0.859 (inactive).

Turning to `C=CC12CN(C)[C@@H]3C4CO[C@H](C[C@H]41)[C@]1(C(=O)Nc4ccccc41)[C@@H]32` (stereo not given in full), the B-score was -0.174 (inactive).

As for `O=C(COc1ccc2ccccc2c1)N1CCN(Cc2ccncc2)CC1`, the B-score is 0.31 (inactive).

Consider `CCCC[N+]1(C)C2CC(OC(=O)C(CO)c3ccccc3)CC1C1OC12` (stereo not given), for which the B-score was -0.292 (inactive).

Regarding `CCCCCCN=C(CC)c1c(O)n(CCCC)c(=O)[nH]c1=O`, the B-score was -6.91 (active).

On to `CCOC(=O)c1c(N)n(CCN2CCOCC2)c2nc3ccccc3nc12`, for which the B-score was 0.618 (inactive).

`COc1c(O)ccc2c1-c1c3c(cc4c1C(C2)N(C)CC4)OCO3` (stereo not given): the B-score is 0.137 (inactive).

In the case of `CNCC(O)c1cc(F)c(OCc2ccccc2)c(OCc2ccccc2)c1F` (stereo not given), the B-score was -0.0158 (inactive).

As to `CC1C2Cn3c(nc4ccccc43)C1N(C)O2` (stereo not given), the B-score is 0.301 (inactive).

Take `CC[C@H]1CC2CN3CCc4c([nH]c5ccccc45)C(C(=O)OC)(C2)C13` (stereo not given in full): the B-score was -1.28 (inactive).

As to `C[C@@]1([C@@H](NP(=O)(c2ccccc2)c2ccccc2)c2ccccc2)C[C@H]1CCO`, the B-score is -0.319 (inactive).

In the case of `NCC(O)c1ccc(O)cc1` (stereo not given), the B-score is 1.98 (inactive).

For the molecule `COC(=O)C1=C(c2ccccc2)C[C@@H]2CC[C@H]1N2C(=O)N1CCCCC1`, the B-score was 0.364 (inactive).

As to `CCC(=NCCCO)c1c(O)n(-c2ccc(OC)cc2)c(=O)[nH]c1=O`, the B-score is -0.0478 (inactive).

As to `COc1ccc2c(c1)[C@]13CCCCC1C(C2)N(C)CC3` (stereo not given in full), the B-score is 1.06 (inactive).

On to `C[N+]1(C)CCOC(O)(c2ccc(-c3ccc(C4(O)C[N+](C)(C)CCO4)cc3)cc2)C1` (stereo not given), for which the B-score was 0.445 (inactive).

As to `COc1ccc2c(c1O)-c1cccc3c1[C@@H](C2)N(C)CC3`, the B-score is -2.61 (inactive).

For the molecule `COC(=O)C1=C(c2cc3ccccc3s2)C[C@@H]2CC[C@H]1N2C(=O)NC(C)C`, the B-score was 0.726 (inactive).

As to `COC(=O)C1=C(c2cc3ccccc3s2)C[C@@H]2CC[C@H]1N2C(=O)NCCO`, the B-score was 0.584 (inactive).

In the case of `CCOC(=O)c1c(N)n(Cc2ccccc2)c2nc3ccccc3nc12`, the B-score was -0.856 (inactive).

With `CC(C)(C)[C@]1(O)C[C@@H]2OC(=O)C[C@@]23C(=O)O[C@@H]2OC(=O)[C@H](O)[C@]213`, the B-score is 0.0998 (inactive).
